Screens deposited in PubChem BioAssay by National Center for Advancing Translational Sciences (NCATS).
An excerpt weighted towards active compounds, which were near 1.3% of everything screened.
VACV mCherry inh = inhibitors of vaccinia virus infection (mCherry reporter signal). 310,000 compounds, 0.63% hits. Potency, µM (top dose mostly 36.5 µM), without a hit: top-dose activity change, negative = inhibition, hits mostly inhibitors. Vaccinia virus mCherry reporter infection, fluorescence; calls by dose curve; tested in A549 cells; note: % is set by controls: 0 for no effect and ±100 for the full control effect; nearly all actives have a fitted effect of over 35% in size
VACV Venus inh = inhibitors of vaccinia virus (Venus reporter); 330,000 compounds, 0.46% hits; Potency, µM (top dose mostly 36.5 µM), inactives show at the highest dose activity change, negative = inhibition, usual class: inhibitors; Vaccinia virus Venus reporter expression, fluorescence; calls by dose curve; tested in A549 cells; note: % is set by controls: 0 for no effect and ±100 for the full control effect; nearly all actives have a fitted effect of over 30% in size
AmpC inh no detg = blocks E. coli AmpC beta-lactamase in detergent-free assay; P00811; AmpC nitrocefin hydrolysis, absorbance 480 nm, 0.0001% Triton; Potency, µM (titrated, usually from 57.1 µM), without a hit: at the top dose activity change, negative = inhibition, usual class: inhibitors; 330,000 compounds, 0.52% hits;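 note: plate controls were no compound for no effect and no enzyme for full effect; nearly all actives have a fitted effect of over 20% in size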
Target sequence (P00811 whole entry, looked up): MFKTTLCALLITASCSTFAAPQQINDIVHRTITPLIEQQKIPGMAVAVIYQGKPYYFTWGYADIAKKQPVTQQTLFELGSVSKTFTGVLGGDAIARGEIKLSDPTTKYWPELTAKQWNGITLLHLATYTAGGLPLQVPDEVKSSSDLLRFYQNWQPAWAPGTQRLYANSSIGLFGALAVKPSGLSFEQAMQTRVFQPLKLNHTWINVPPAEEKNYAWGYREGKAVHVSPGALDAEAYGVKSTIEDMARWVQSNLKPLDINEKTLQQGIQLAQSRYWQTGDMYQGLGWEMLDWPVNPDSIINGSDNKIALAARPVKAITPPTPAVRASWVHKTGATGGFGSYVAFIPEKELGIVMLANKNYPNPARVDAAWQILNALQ
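20 mM phosphate pH 7.0 + 0.01% (detergent screen) or 0.0001% Triton X-100; 5.3 nM AmpC reagent; cpd preinc 15 min RT; nitrocefin (800 uM stock) to start; A480 q20 s × 4 min; Activity was normalised to no-enzyme and no-compound control wells.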
AmpC detergent = inhibitors of E. coli AmpC beta-lactamase with detergent; Potency, µM (series often up to 114 µM), inactives show at the highest dose activity change, negative = inhibition, usual class: inhibitors; P00811; AmpC hydrolysis of nitrocefin, absorbance 480 nm, 0.01% Triton; AID 485294; 370,000 compounds, 0.041% hits;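 note: 0% = no-compound wells and -100% = no-enzyme wells; nearly all actives have a fitted effect of over 25% in size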
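20 mM phosphate pH 7.0 + 0.01% (detergent screen) or 0.0001% Triton X-100; 5.3 nM AmpC reagent; cpd preinc 15 min RT; nitrocefin (800 uM stock) to start; A480 q20 s × 4 min; Activity was normalised to no-enzyme and no-compound control wells.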
SARS PLP yeast = SARS-CoV PLP inhibition in yeast | Potency, µM (series often up to 32.9 µM), inactives show top-dose activity, positive = growth rescue, usual class: activators | S. cerevisiae expressing SARS-CoV PLpro, growth rescue | 330,000 compounds, 0.19% hits; calls by dose curve; note: 0% is about no effect; nearly all actives have a fitted effect of over 55% in size
Active calls of the source: *; i = inactive; ? = inconclusive; / = no result shown; [ ] = dose if it differs, or a comment. Unless noted, calls come from the whole dose curve; as a rule, active = well fitted curve in the direction sought with a large enough effect; inconclusive = small, poorly fitted or top-dose-only effect, or another doubt; inactive = no such curve, though single readings can be large; an effect the other way counts as inactive or inconclusive. Potency is the fitted concentration of half-maximal effect.

SMILES	VACV mCherry inh	VACV Venus inh	AmpC inh no detg	AmpC detergent	SARS PLP yeast
CN1CCN(C(=O)CCN2C(=O)/C(=C\c3ccccc3F)SC2=S)CC1	/	/	63%	?	0%
COc1cc(-c2ccc(Cl)cn2)cc2c1OCCN(C(=O)c1ccccc1-n1cccn1)C2	-20%	-9%	/	/	/
O=C(Nc1ccccc1Cl)NC1CCCCCCC1	-1%	-2%	35µM*	3%	-4%
Cc1ccccc1NC(=O)CSc1nc(N)c2c3c(sc2n1)CSC(C)(C)C3	-21%	?	16µM*	?	16%
O=P(C(Cl)Cl)(N1CCOCC1)N1CCOCC1	-10%	3%	-17%	-10%	-7%
CN(CC(=O)Nc1ccc(C#N)cc1)Cc1ccc(Cl)cc1	-22%	-24%	-30%	?	0%
CCCCCCCCCCOC(=O)Cn1c(COc2cccc(C)c2)[n+](C)c2ccccc21	-4%	?	169%	?	-7%
Cc1ccc(Nc2nnc(SCC(=O)c3ccc(O)cc3O)s2)cc1	-19%	0%	11µM*	-2%	2%
COc1ccc(/C=N/NC(=O)c2cc(O)c(O)c(O)c2)cc1Cn1cc([N+](=O)[O-])cn1	/	/	-27%	9%	10µM*
N#Cc1ccc(NC(=O)Nc2ccc(Cl)cc2)cc1	?	11µM*	?	-2%	-41%
O=C(NCCN1Cc2ccccc2OC(c2ccsc2)C1)c1cncs1 (configuration not stated)	-11%	-5%	/	/	/
O=C(Nc1ccc(Cl)cc1)Nc1ccc(Cl)c(Cl)c1	13µM*	11µM*	-19%	8%	-15%
COc1cccc(-c2ccc(O)c(CNC(c3ccccc3)c3ccc(Cl)cc3)c2)n1 (configuration not stated)	-17%	-6%	/	/	/
CCC1C(=O)NCCN1Cc1ccc2c(c1)CN(Cc1cc(OC)c3c(c1)OCO3)CCO2 (configuration not stated)	-16%	-19%	/	/	/
Cc1sc2ncnc(N3CCC(C(=O)N(C)CC(=O)Nc4ccc(Cl)c(C(F)(F)F)c4)CC3)c2c1C	10µM*	?	172%	1%	1%
O=C(CN1CCCC1)Nc1ccc(NC(=O)Nc2ccccc2Cl)cc1	/	-23%	16µM*	?	3%
Cc1cc(C)n(-c2cccc(C(=O)NCC3Cc4cccc(-c5ccccn5)c4O3)c2)n1 (configuration not stated)	?	-27%	/	/	/
C[C@@H]1CN(Cc2ccc3c(c2)CN(C(=O)c2ccc(Oc4ccccc4)o2)CCO3)C[C@H](C)O1	-29%	-21%	/	/	/
CC(=O)Oc1ccc(C2=Cc3ccc(OC(C)=O)cc3OC2C)cc1 (configuration not stated)	10µM*	-16%	/	/	/
CCCOc1ccc(C(=O)C(CN2CCCC2)c2ccccc2)cc1 (configuration not stated)	?	10µM*	14%	-8%	-36%
O=C1c2cc(CO)cc(O)c2C(=O)c2c(O[C@@H]3OC(CO)[C@@H](O)[C@@H](O)[C@@H]3O)cccc21 (some centres not stated)	5%	6%	/	/	/
COc1ccc(-n2nc(C#N)c(Cl)cc2=O)cc1	11µM*	10µM*	-13%	-9%	-14%
COc1ccccc1C1CN(Cc2cccnc2)Cc2ccccc2O1 (configuration not stated)	-12%	6%	/	/	/
Cc1ccc(NC(=O)C2CCN(c3ncnc4sc(C)c(C)c34)CC2)cc1S(=O)(=O)N(C)C	i	-19%	28µM*	?	-2%
O=C(C[n+]1ccccc1)c1ccc(O)c(O)c1	?	-7%	/	/	/
SMILES	VACV mCherry inh	VACV Venus inh	AmpC inh no detg	AmpC detergent	SARS PLP yeast
CCc1cccc(NC(=O)COC(=O)c2ccccc2OCc2ccccc2Br)c1	?	13µM*	/	/	/
COc1cccc(Cc2nc3cccnc3n2C2CCN(C(=O)c3n[nH]c4c3CCCC4)CC2)c1	-13%	1%	/	/	/
O=C(O)c1cc(O)c2c(c1)[C@H]([C@H]1c3cc(C(=O)O)cc(O)c3C(=O)c3c(O[C@@H]4O[C@H](CO)[C@@H](O)[C@H](O)[C@H]4O)cccc31)c1cccc(OC3O[C@H](CO)[C@@H](O)[C@H](O)[C@H]3O)c1C2=O (some centres not stated)	i	-14%	1µM*	4%	/
C=CS(=O)(=O)c1sc(Cl)c(N2CCOCC2)c1[N+](=O)[O-]	?	?	28µM*	?	-6%
CC(C)(C)n1nnnc1C(c1cccs1)N(Cc1ccc(Cl)cc1)CC1CCCO1 (configuration not stated)	11µM*	?	/	0%	/
Cc1cc(C)nc(NS(=O)(=O)c2ccc(NC(=S)NC(=O)C3CCCC3)cc2)n1	?	10µM*	-52%	?	12%
COc1ccc2c(c1)-c1nc(-n3ncc(C(=O)N(C)CCO)c3C3CC3)ncc1CC2	-16%	-14%	/	/	/
CC(=O)c1c(C)nc2sc3c(=N)n(N)cnc3c2c1-c1ccc(Cl)cc1	3.5µM*	4.5µM*	40%	?	-10%
CCN1CCC(N[C@H]2C[C@@H](C(=O)NC)N(Cc3cccc4ccccc34)C2)CC1	-7%	-2%	/	/	/
Cc1cccc(CNc2ncnc3ccc(-c4ccc5c(ccn5C)c4)cc23)c1	/	/	-34%	-14%	-6%
COc1ccc(Cl)c2sc(NC(=O)c3ccc(S(=O)(=O)N4CCCC4)cc3)nc12	-9%	-10%	/	16%	/
O=C(Nc1ccc(F)cc1)Nc1ccc(N2CCCC2)c(S(=O)(=O)Nc2ccccc2Cl)c1	11µM*	11µM*	-36%	-3%	4%
COc1ccc(O)c(-c2nc(N)nc(N)n2)c1	?	?	-9%	2%	4%
Cc1c(CN2CCOc3c(O)cc(-c4nc5ccccc5s4)cc3C2)cnn1C	-25%	-13%	/	/	/
O=C(CCl)Nc1cccn2ncnc12	/	7.9µM*	-9%	-10%	?
Clc1ccc(CN(Cc2ccccc2)C(c2cccs2)c2nnnn2C2CCCC2)cc1 (configuration not stated)	-11%	-14%	/	3%	/
Nc1nc(N)nc(-c2cc(F)ccc2O)n1	?	10µM*	-11%	-7%	-1%
O=C(Nc1ccncc1)c1c(F)c(F)c(F)c(F)c1F	6.3µM*	?	-2%	2%	-9%
